Experiment [1] has as its system Human papillomavirus type 1a protein E7 (residues 44-93). Description: HPV1a E7 fragment binders on microarrays, primary screen, biochemical, small-molecule microarray, residues 44-93, 635 nm fluorescence (AID 1108).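 Further: E7 fragment applied at 1 µg/mL in TBST for 1 h at 4 C; score combines spot fluorescence with its signal to noise ratio.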 Particulars: small-molecule microarray binding, fluorescence 635 nm; higher = more signal.
Experiment [2] is described as follows: modulators of HCV replicon luciferase signal, primary screen, HCV replication inhibitor project, Huh7 cells, luciferase reporter (AID 1109).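 Further: huh7 hepatoma cells harbouring a luciferase neomycin HCV replicon reporter; luciferase luminescence as measure of HCV replicon replication; test concentration not given here.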 To be noted: 48 h, higher = more signal. A general note: In antiviral work, replicon cells carry a viral genome segment that copies itself.
Experiment [3] concerns the target Left-right determination factor 2 (Homo sapiens) (UniProt O00292). Description: LEFTY2 binders on small-molecule microarrays, primary screen, biochemical, small-molecule microarray, 635 nm fluorescence scan (AID 1110). To be noted: LEFTY2 binding, higher = more signal.
Experiment [4] deals with Calmodulin-1 (Homo sapiens) (UniProt P0DP23). Description: CALM1 binders on microarrays, EGTA buffer, profiling panel, biochemical, small-molecule microarray, Cy5-labelled CALM1 (AID 1111).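 Further: labelled calmodulin applied in Tris saline Tween buffer holding calcium plus EGTA and DTT.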 To be noted: Cy5-CALM1 binding fluorescence, higher = more signal.
Experiment [5] shares this target. The experiment can be described thus: calcium-bound CALM1 binders on microarrays, profiling panel, artefact control for SMM control-protein annotation, biochemical, small-molecule microarray, Cy5-labelled CALM1, plus calcium (AID 1112).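 Further: score merges spot fluorescence with signal to noise from triplicate slides.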 Particulars: Cy5-CALM1 binding fluorescence, higher = more signal.
The nature of experiment [6]: small-molecule microarray binders of probe aWnt5a, primary screen, biochemical, biotinylated probe, 635/667 nm fluorescence (AID 1113).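 Further: score merges 667 nm fluorescence intensity with signal-to-noise per printed feature.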 To be noted: higher = more signal.
The nature of experiment [7]: small-molecule microarray binders of probe aShh, primary screen, biochemical, biotinylated probe, 635/667 nm fluorescence (AID 1114).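 Further: probe is biotin-labelled aShh protein from a stem cell growth factor screen; measures binding of labelled protein to compounds printed on the slide; score merges feature fluorescence at 667 nm with signal-to-noise.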 Particulars: higher = more signal.
Experiment [8] can be described thus: small-molecule microarray binders of probe aNog, primary screen, biochemical, biotinylated probe, 635/667 nm fluorescence (AID 1115).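 Further: probe is biotinylated aNog protein used at 0.15 µg/mL for 1 h at 4 C; z-score combines 667 nm fluorescence of each spot with its signal to noise.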 Particulars: higher = more signal.
Experiment [9] concerns the target Torsin-1A-interacting protein 1 (Homo sapiens) (UniProt Q5JTV8). Description: LAP1 binders from COS7 cell lysate, primary screen, small-molecule microarray, 635/667 nm fluorescence (AID 1116). Particulars: COS7-hLAP1 lysate binding, 635 nm fluorescence, higher = more signal.
The target of experiment [10] is Alpha-bungarotoxin (Bungarus multicinctus) (UniProt P60615). The experiment can be described thus: alpha-bungarotoxin binders on microarray, profiling panel, artefact control for SMM control protein annotation, biochemical, small-molecule microarray, Alexa647 label, 635/667 nm fluorescence (AID 1117). To be noted: alpha-BTX-A647 binding fluorescence, higher = more signal.
Sequence of Alpha-bungarotoxin (Bungarus multicinctus) (P60615 whole entry, looked up): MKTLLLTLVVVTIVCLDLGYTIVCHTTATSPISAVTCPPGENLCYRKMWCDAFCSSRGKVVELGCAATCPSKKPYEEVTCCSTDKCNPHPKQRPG

Sequence of Left-right determination factor 2 (Homo sapiens) (O00292 whole entry, looked up): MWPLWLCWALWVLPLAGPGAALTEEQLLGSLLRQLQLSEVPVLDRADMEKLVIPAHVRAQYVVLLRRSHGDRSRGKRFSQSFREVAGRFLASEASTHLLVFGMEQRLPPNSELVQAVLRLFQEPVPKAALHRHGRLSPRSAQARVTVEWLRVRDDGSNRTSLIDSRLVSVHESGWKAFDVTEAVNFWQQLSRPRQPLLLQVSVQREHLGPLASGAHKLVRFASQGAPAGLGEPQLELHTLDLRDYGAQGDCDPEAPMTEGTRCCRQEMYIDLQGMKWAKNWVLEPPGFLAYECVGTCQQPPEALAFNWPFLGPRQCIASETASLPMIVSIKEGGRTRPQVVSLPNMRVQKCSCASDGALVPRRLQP
Sequence of Torsin-1A-interacting protein 1 (Homo sapiens) (Q5JTV8 whole entry, looked up): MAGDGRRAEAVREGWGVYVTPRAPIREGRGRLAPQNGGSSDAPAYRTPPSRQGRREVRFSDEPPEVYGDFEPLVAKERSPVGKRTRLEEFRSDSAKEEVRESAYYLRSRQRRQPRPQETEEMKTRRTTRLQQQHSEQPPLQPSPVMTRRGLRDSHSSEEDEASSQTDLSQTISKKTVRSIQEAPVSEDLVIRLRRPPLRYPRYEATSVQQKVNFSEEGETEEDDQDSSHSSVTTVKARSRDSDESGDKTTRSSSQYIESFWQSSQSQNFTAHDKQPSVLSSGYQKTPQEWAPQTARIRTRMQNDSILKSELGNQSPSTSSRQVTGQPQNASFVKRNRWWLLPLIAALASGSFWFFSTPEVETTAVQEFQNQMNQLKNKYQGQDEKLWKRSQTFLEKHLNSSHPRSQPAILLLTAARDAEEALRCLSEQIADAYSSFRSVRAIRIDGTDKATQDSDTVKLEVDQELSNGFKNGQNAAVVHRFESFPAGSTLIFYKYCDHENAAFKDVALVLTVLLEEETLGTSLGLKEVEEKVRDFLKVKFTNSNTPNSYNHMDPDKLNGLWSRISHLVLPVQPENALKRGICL

For the compound `COc1cc2c(cc1OC)CN(C(=O)[C@H]1[C@@H]3C(=O)O[C@@H](c4ccccc4)[C@@H](c4ccccc4)N3[C@@H](c3ccccc3OCCO)[C@]13C(=O)Nc1ccc(C#CC4(O)CCCCCC4)cc13)CC2`, the composite z-score was -0.178 in experiment [1]; 0.519 in experiment [3]; 1.16 in [4]; -0.407 in experiment [5]; 0.0676 in experiment [6]; 0.0684 in experiment [7]. Moreover, the figures for the composite z-score in experiment [8], in [9] and in experiment [10] were -0.356, 1.02 and 1.83, respectively. Moreover, in experiment [2], the z-score was -2.36.

`COCCOC(=O)N1C(=O)[C@@]2(c3cc(C#CCCO)ccc31)[C@H](c1ccc(OCCO)cc1)N1[C@H](c3ccccc3)[C@H](c3ccccc3)OC(=O)[C@H]1[C@@H]2C(=O)NC[C@H](O)c1ccccc1`: the composite z-score in [1] is 1.39; in [3], 0.795; in experiment [4], 0.969; in experiment [5], 0.003; in experiment [6] it was -0.001; in experiment [7], -0.0904. For the same compound, the composite z-score is -0.213 in experiment [8], 1.29 in experiment [9] and 1.05 in [10]. The z-score in experiment [2] was -1.13.

`CO[C@H]1COC(=O)[C@H](C)COC(=O)[C@H](Cc2ccccc2)NC(=O)CC=C[C@H]1C`: the composite z-score was -0.943 in experiment [1]; 1.09 in experiment [3]; -1.37 in experiment [4]; -1.74 in experiment [5]; 0.266 in [6]; 0.223 in experiment [7]. In addition, the figures for the composite z-score in experiment [8], in experiment [9] and in [10] were 0.653, -0.0597 and -0.948, respectively. Besides, the z-score in [2] was -0.56.

For `C[C@@H]1CC[C@H]2C(=O)N3[C@@H](CC[C@@H](C)[C@@H]3c3cccc(N4CCOCC4)c3)C(=O)N2[C@H]1c1cccc(N2CCOCC2)c1`, the composite z-score in [1] was 0.384; in [3] it was 0.676; in [4] it was -0.413; in experiment [5], -0.403; in experiment [6], -0.0478; in [7], 0.51. For the same compound, the composite z-score was -0.459 in experiment [8], 0.653 in experiment [9] and 1.03 in experiment [10]. In experiment [2], this compound came in with a z-score of 0.27.

Turning to `C=CCN1C(=O)[C@]2(O[C@H](CCn3cc(CCO)nn3)[C@@H]([Si](C)(C)c3ccc(OC)cc3)[C@@H]2C)c2cc(NC(=O)c3ccc(OC)cc3)ccc21`, the composite z-score in experiment [1] is 1.09; in experiment [3] it was 0.774; in experiment [4], 0.289; in experiment [5] it was 0.336; in [6], -0.124; in experiment [7], 0.166. Also, the composite z-score in [8] was 0.188; in experiment [9] it was 0.573; in [10] it was 1.19. In addition, the z-score in experiment [2] is -3.44.

For `CCCCCCc1nc(-c2cc(C)c(OC)c(C)c2)cc2c1[Si](C(C)C)(C(C)C)O[C@H]2c1ccccc1`, the composite z-score in experiment [1] was -0.57; in experiment [3], -0.607; in experiment [4] it was -0.482; in [5], 0.244; in [6], -0.197; in experiment [7] it was 0.0278. For the same compound, the composite z-score in experiment [8] is -0.0755; in experiment [9] it was -0.872; in experiment [10] it was 0.117. Also, the z-score in experiment [2] worked out at 0.115.

Regarding `CCOC(=O)C[C@H]1[C@H](OC(=O)Cc2ccc3c(c2)OCO3)[C@@H](NC(=O)c2ccc3ccccc3c2)c2cc(OCCCO)ccc2N1C(=O)Cc1ccc(OC)cc1`, the composite z-score is 1.01 in experiment [1]; 0.296 in experiment [3]; 1.19 in experiment [4]; 0.139 in experiment [5]; -0.159 in experiment [6]; -0.367 in experiment [7]. For the same compound, the composite z-score is -0.568 in experiment [8], 0.941 in [9] and 0.454 in experiment [10]. In experiment [2], this compound displayed a z-score of -1.74.

With `C=CCNC(=O)[C@H]1[C@@H]2C(=O)O[C@@H](c3ccccc3)[C@@H](c3ccccc3)N2[C@@H](c2ccccc2OCCO)[C@]12C(=O)N(C(=O)OCCOC)c1ccc(C#CCNC(N)=O)cc12`, the composite z-score in experiment [1] was 0.0146; in experiment [3], 0.398; in experiment [4], 1.63; in experiment [5], 0.559; in [6], -0.124; in experiment [7], -0.0011. Besides, the composite z-score in [8] is 0.672; in experiment [9], 1.23; in experiment [10], 1.81. In addition, in experiment [2], the z-score is -1.08.

As to `COCCOC(=O)N1C(=O)[C@@]2(c3ccccc31)[C@H](C(=O)N1CCc3cc(OC)c(OC)cc3C1)[C@H]1C(=O)O[C@H](c3ccccc3)[C@H](c3ccccc3)N1[C@@H]2c1ccccc1OCCO`, the composite z-score in experiment [1] is 0.583; in [3], 0.284; in experiment [4], 1.25; in [5], 0.868; in [6], -0.124; in [7], 0.319. In addition, the composite z-score in experiment [8] came out at 0.185; in [9], 0.987; in experiment [10], 2.42. The z-score in experiment [2] was -1.51.

For the compound `C=C(CCCC)C(=O)CC[C@@H](OC(C)=O)c1ccccc1OCCO`, the composite z-score in [1] is -1.03; in experiment [3], -0.941; in [4] it was -0.923; in experiment [5] it was -1.13; in experiment [6], -0.154; in experiment [7] it was 0.0278. Moreover, the figures for the composite z-score in [8], in [9] and in [10] were -0.618, -0.572 and -1.31, respectively. The same compound gave a z-score in [2] of -3.42.

For the compound `O=C/C=C/c1ccccc1Cl`, the composite z-score in [1] is -1.36; in experiment [3] it was -0.524; in [4], 0.387; in [5], 0.618; in experiment [6], -0.0499; in experiment [7], -0.0626. Further, the composite z-score is 0.0811 in [8], -0.335 in experiment [9] and 1.76 in experiment [10]. In experiment [2], the z-score worked out at 1.03.

For `CCCCCCc1nc(C2CC2)c(C)c2c1[Si](C(C)C)(C(C)C)OC2`, the composite z-score is -0.497 in experiment [1]; -0.127 in [3]; -0.682 in experiment [4]; -0.111 in experiment [5]; -0.124 in experiment [6]; -0.0146 in experiment [7]. Moreover, the composite z-score in experiment [8] is -0.353; in experiment [9], -0.147; in experiment [10], 0.342. For the same compound, the z-score in experiment [2] was determined as 0.127.

Regarding `COCCCNC(=O)[C@@]1(Sc2ccc(C)cc2)CC(=O)N(Cc2cc(C(F)(F)F)cc(C(F)(F)F)c2)[C@@H]1c1ccc(CO)cc1I`, the composite z-score in experiment [1] was -0.975; in experiment [3], -1.28; in experiment [4], -0.0999; in [5], 1.14; in [6], -0.147; in experiment [7], 0.267. Also, the figures for the composite z-score in [8], in [9] and in experiment [10] were 0.942, 0.339 and -0.489, respectively. The compound also displayed a z-score in [2] of -1.22.

Consider `C=CC[C@@]12N=C(c3ccc(OCCCO)cc3)O[C@@H]1c1ccccc1CN(Cc1ccccc1)C2=O`, for which the composite z-score in experiment [1] is 1.17; in [3], -0.397; in [4], 1.06; in experiment [5], 0.429; in experiment [6], -0.0403; in experiment [7], 0.116. Moreover, the composite z-score in experiment [8] came to 0.87; in [9], 1.08; in [10] it was 1.56. Moreover, in experiment [2], the z-score is -3.23.

On to `COc1ccc(NN2C(C(O)c3cc(OC)c(OC)c(OC)c3)C=CC3C(=O)N(C4CCCCC4)C(=O)C32)cc1` (stereo not given), for which the composite z-score in experiment [1] was 1.22; in experiment [3] it was -0.346; in [4], 1.58; in experiment [5], 0.509; in [6] it was 0.114; in [7], -0.226. For the same compound, the composite z-score came to 0.273 in [8], 0.479 in experiment [9] and 1.96 in experiment [10]. Further, the z-score in experiment [2] was -1.92.

Regarding `CCOC(=O)C1=CC[C@@H](c2ccc(-c3ccc(OCc4ccccc4)cc3)c(OC)c2)N(S(=O)(=O)c2ccc(C)cc2)[C@H]1c1ccccc1`, the composite z-score in experiment [1] is 1.39; in experiment [3], 0.4; in experiment [4] it was 1.64; in experiment [5], 0.126; in [6], 0.0279; in experiment [7], -0.0171. For the same compound, the composite z-score in experiment [8] is -0.226; in experiment [9], 0.373; in [10], 1.27. In experiment [2], the z-score is -1.76.

In the case of `CC(c1ccccc1)C(O)C1C=CC2C(=O)N(C)C(=O)C2N1N(c1ccccc1)c1ccccc1` (stereo not given), the composite z-score was -0.304 in experiment [1]; -0.789 in [3]; 1.08 in [4]; 0.723 in [5]; -0.0057 in [6]; 0.809 in experiment [7]. Besides, the composite z-score was 0.332 in experiment [8], 0.765 in [9] and -0.212 in experiment [10]. Besides, the z-score in experiment [2] was 0.37.

On to `C=C(COC)/C(=C/C[C@@H](OC(C)=O)c1cccc(OCCO)c1)c1cc(C(=O)OC)ccc1OC`, for which the composite z-score in [1] is -0.307; in experiment [3], -0.357; in [4] it was -0.39; in [5], -0.0115; in experiment [6], -0.091; in [7], -0.0289. For the same compound, the figures for the composite z-score in [8], in experiment [9] and in [10] were 0.717, 0.505 and -1.07, respectively. In addition, the z-score in [2] is -0.72.

Regarding `C=C[C@H](OC)[C@@H](OC(=O)Nc1ccc(SC)cc1)c1ccc(O)c(F)c1`, the composite z-score was 0.998 in [1]; -0.367 in [3]; 0.0665 in experiment [4]; -0.0093 in experiment [5]; -0.0486 in [6]; 0.0008 in experiment [7]. In addition, the values for the composite z-score in experiment [8], in [9] and in experiment [10] were -0.443, 1.31 and 0.358, respectively. The compound also gave a z-score in experiment [2] of 3.8.

The values above are taken from PubChem BioAssay.
